Experimental data: PubChem BioAssay AID1117280 (The Scripps Research Institute Molecular Screening Center, 2014)
Fewer than 10 of roughly 1,100 compounds were called active.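 How the source made its calls: active means mean activation above a set limit taken from the earlier primary screen (cut at about 11% in these data); inactive means the rest.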 Not all results are given here.

molecular target: Transthyretin (Homo sapiens) (UniProt P02766); assay: TTR transcription activators, retest, confirmation, cell-based, luminescence, SH-SY5Y, triplicate (AID 1117280); details: SHSY5Y TTR promoter Gaussia luciferase, at 16.7 µM, stronger effect = higher value, 100% = purified Lucia enzyme wells, no cells;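 further: 0% = DMSO-treated cells and 100% = recombinant Lucia luciferase without cells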

SMILES | activation
CCCCCc1ccc(-c2cn(Cc3ccc4ccccc4c3)nn2)cc1 | -0.98% (inactive)
CSCCC(NC(N)=O)C(=O)N(C)CC(=O)Nc1ccc(C)cc1 (stereo unspecified) | -0.85% (inactive)
C/C(CC(=O)Nc1ccc(N(C)C)cc1)=N\NC(=O)c1ccccc1F | 0.83% (inactive)
CCOC(=O)c1cc(-c2ccc(Cl)s2)nc2c1c(C)nn2C | 0.17% (inactive)
C(=N\n1cnnc1)/c1cccnc1 | 0.91% (inactive)
Cc1nc(-c2ccc(Cl)cc2)sc1C(=O)NN | 1.27% (inactive)
CCOc1ccc(N=C2NC(=O)S/C2=C\c2ccc(O)cc2)cc1 | -2.11% (inactive)
C[C@H](NC(=O)C1CCN(S(=O)(=O)c2ccccc2)CC1)C(=O)NCc1ccccc1 | -0.18% (inactive)
O=C(CS(=O)(=O)c1ccccc1)Nc1ccc(S(=O)(=O)Nc2ccccn2)cc1 | -0.26% (inactive)
O=C(CCC(=O)c1cccs1)NCc1ccccc1 | -0.16% (inactive)
O=C(NC(=O)c1ccccc1N1CCCCC1)Nc1ccc(Br)cc1 | 0.23% (inactive)
Cc1cccc(N2C(=O)CC(SC(N)=Nc3ccccc3)C2=O)c1 (stereo unspecified) | -0.45% (inactive)
CCOc1ccccc1NC(=O)COc1ccc(S(=O)(=O)N2CCCC2)cc1 | 1.24% (inactive)
Cn1cc(CN2CCCC(CO)C2)c(-c2ccc(Oc3ccccc3)cc2)n1 (stereo unspecified) | 2.56% (inactive)
Cc1cccc(C)c1NC(=O)CN1C(=O)C(C)Oc2ccccc21 (stereo unspecified) | -0.02% (inactive)
CCCCN(C)CCNC(=O)C1CCCN(S(=O)(=O)c2cccc3nsnc23)C1 (stereo unspecified) | 0.58% (inactive)
O=C(NCCCNC(=O)c1ccccc1Cl)c1cnccn1 | -0.49% (inactive)
Cc1ccc(CN2CCCOCCS2(=O)=O)cc1 | 0.01% (inactive)
N=c1ccn(CC(=O)NC(N)=O)c2ccccc12 | 11.7% (active)
CC(C)NC(=O)c1ccc(Sc2ccccc2)c([N+](=O)[O-])c1 | -0.62% (inactive)
CCCCOCCCNC(=O)C[C@H]1C[C@@]2(C(=O)OC)C(=C[C@H](C(C)(C)C)O[C@@H]2C)N(CCc2ccc(OC)c(OC)c2)C1=O | -0.4% (inactive)
Cc1cc(C)c(C#N)c(N2CCC(C(N)=O)CC2)n1 | -0.71% (inactive)
Brc1ccc(/C=N/N2CCN(C3c4ccccc4-c4ccccc43)CC2)s1 | -0.21% (inactive)
COc1cc(N2C(=O)CC3(CCCC3)CC2=O)cc(OC)c1OC | 0.03% (inactive)
COc1cc(C(C)=O)ccc1OC(C)C(=O)Nc1ccc(S(=O)(=O)N2CCCC2)cc1 (stereo unspecified) | 0.49% (inactive)
C=C1C(C(C)C)N(C)C2=NC(c3ccccc3)CC(=O)N12 (stereo unspecified) | 0.07% (inactive)

SMILES | activation
COc1cccc(-c2cnc(C(O)c3ccccc3OC)[nH]2)c1 (stereo unspecified) | -0.09% (inactive)
CC(C)(C)C1CCC(OC(=O)CCC(=O)Nc2ccccc2)CC1 (stereo unspecified) | -1.07% (inactive)
Cc1c(NS(=O)(=O)c2ccc(NC3CCCC3)c([N+](=O)[O-])c2)c(=O)n(-c2ccccc2)n1C | -1.51% (inactive)
CCOC(=O)c1c(-c2ccccc2)oc2ccc(OCC(N)=O)cc12 | -0.6% (inactive)
N#Cc1cccc(CN2CCC(=O)N(CCO)CC2)c1 | 0.71% (inactive)
O=S(=O)(NCCCN1CCOCC1)c1ccc(F)c(Cl)c1 | 1.67% (inactive)
CCOc1ccc(NC(=O)COc2ccc(S(=O)(=O)N3CCCC3)cc2)cc1 | -0.08% (inactive)
COc1ccc(S(=O)(=O)NCC(=O)NCc2cc(=O)n(C)c(=O)n2C)cc1F | -0.18% (inactive)
COc1ccccc1N1CCN(Cc2cc(OC)c3c(c2)OCO3)CC1 | 1.03% (inactive)
Cc1cc(C)c2nc3nc(C)cc(C)c3c(N)c2c1 | 9.48% (inactive)
O=C(Nc1cccc(O)c1)c1ccc(C(=O)c2ccccc2)o1 | -1.44% (inactive)
O=C(NNC1=NCCC1)c1cccc(S(=O)(=O)N2CCCCC2)c1 | 0% (inactive)
O=C(NNC(=O)c1cc(S(=O)(=O)N2CCCCC2)ccc1Cl)c1ccccc1O | 0.18% (inactive)
Cc1ccccc1/[N+]([O-])=C/c1ccncc1 | 0.64% (inactive)
O=C(Nc1ccccc1C(=O)N1CCCCCC1)c1ccccc1Cl | 0.38% (inactive)
O=C(O)Cn1c(Cc2ccccc2)nc2ccccc21 | -0.81% (inactive)
O=C(O)C1OC(C(=O)O)C2C1C(F)(F)C2(F)F (stereo unspecified) | 0.77% (inactive)
Nc1nc(SCC(=O)Nc2ccc(Cl)c([N+](=O)[O-])c2)n[nH]1 | 0.36% (inactive)
CCCCc1cc(=O)oc2cc(C)cc(OCc3nn[nH]n3)c12 | 0.29% (inactive)
COc1ccc(-c2oc3ncn(Cc4ccco4)c(=N)c3c2-c2ccc(OC)cc2)cc1 | -0.27% (inactive)
O=S(=O)(NCc1ccccc1Br)c1ccccc1Br | -0.25% (inactive)
COc1ccc(C2c3ccc(O)cc3Oc3ncn(CCCO)c(=N)c32)cc1OC (stereo unspecified) | -0.83% (inactive)
COC(=O)c1cnn2c(C(F)(F)F)cc(-c3ccco3)nc12 | -0.89% (inactive)
O=C1c2cccc(OCC(=O)N3N=C(c4cccs4)CC3c3ccc(F)cc3)c2CCN1Cc1ccccc1 (stereo unspecified) | -0.93% (inactive)
Cc1c(C#N)c(NC(=O)c2ccccc2)n(Cc2ccccc2)c1C | 0.46% (inactive)
